This excerpt belongs to a sample that is enriched for hits.
CHX counter: affects cycloheximide protein synthesis inhibition readout, counter-screen; max response, %; 300,000 compounds, 12% hits; cell reporter, cycloheximide protein synthesis inhibition counterscreen; AID 2314; in the data active = max response mostly above about 13%, no sharp cut-off; inactive = mostly below about 14%; also: read at 38.3 µM for the half of the compounds with a filed dose; 0% is about no effect
VACV mCherry inh: inhibitors of vaccinia virus infection (mCherry reporter signal); Potency, µM (doses to about 36.5 µM), for inactives: at the highest dose activity change, negative = inhibition, usual class: inhibitors; Vaccinia virus mCherry reporter infection, fluorescence; 310,000 compounds, 0.63% hits; calls by dose curve; tested in A549 cells; also: potency is read from the fitted curve at half-maximal effect; % is scaled to controls: 0 for no effect and ±100 for the full control effect; nearly all actives have a fitted effect of over 35% in size
Marburg entry inh: blocks Marburg virus binding to or entry into cells | Marburg virus pseudotyped entry inhibition, cell reporter | 300,000 compounds, 1.8% hits | Potency, µM (titrated, usually from 37.8 µM), for inactives: top-dose activity change, negative = inhibition, usual class: inhibitors; calls by dose curve; tested in HEK293 cells; also: potency is read from the fitted curve at half-maximal effect; % is scaled to controls: 0 for no effect and ±100 for the full control effect
VACV Venus inh: inhibitors of vaccinia virus (Venus reporter); Vaccinia virus Venus reporter expression, fluorescence; Potency, µM (doses to about 36.5 µM), for inactives: top-dose activity change, negative = inhibition, most hits filed as inhibitors; 330,000 compounds, 0.46% hits; AID 720580; calls by dose curve; tested in A549 cells; also: potency is read from the fitted curve at half-maximal effect; % is scaled to controls: 0 for no effect and ±100 for the full control effect; nearly all actives have a fitted effect of over 30% in size
Lassa entry inh: Lassa virus entry inhibition | 300,000 compounds, 1.2% hits | Lassa virus pseudotype entry inhibition, cell reporter | Potency, µM (series often up to 37.9 µM), inactives show at the highest dose activity change, negative = inhibition, hits mostly inhibitors; calls by dose curve; tested in HEK293 cells; also: potency is read from the fitted curve at half-maximal effect; % is scaled to controls: 0 for no effect and ±100 for the full control effect; nearly all actives have a fitted effect of over 50% in size
Shiga toxin inh: Shiga toxin inhibition. Vero cells, Shiga toxin protein synthesis inhibition reporter. inhibition, % at 38.7 µM. 290,000 compounds, 9.2% hits; in the data active = inhibition mostly above about 28%, no sharp cut-off; inactive = mostly below about 43%; also: 0% is about no effect
Numbers without * were called inactive; i = inactive; ? = inconclusive; / = no result given; [ ] = remark or other dose.

SMILES	CHX counter	VACV mCherry inh	Marburg entry inh	VACV Venus inh	Lassa entry inh	Shiga toxin inh
O=C(NCc1cccs1)c1cc2c(s1)CCCC2	45*	/	?	/	-31%	86*
Fc1ccccc1-c1nc(NCc2ccco2)c2ccccc2n1	-2	-5%	-25%[46.1 µM]	-7%	-20%	-8
Cc1ccc(Nc2ncccc2C(=O)O)cc1C	21*	i	/	-14%	/	92*
COc1ccc(-c2nc3c(c(=O)[nH]c(=O)n3Cc3ccccc3)n2CCO)cc1	12	?	-1%[46.1 µM]	-25%	2.2µM*	-18
COc1cc(/C=C2/C(=N)N3N=C(CC(=O)N4CCOCC4)SC3=NC2=O)ccc1OCc1ccccc1	21*	/	/	/	/	35*
O=c1c2ccccc2nc2ccc(N3CCOCC3)nn12	28*	/	?	/	15%	52*
CCOc1ccc(NC(=O)CSCC(=O)O)cc1	13	/	13%	/	3%	-16
O=C(N/N=C/c1ccc2nccnc2c1)c1ccncc1	18	/	/	/	/	11
Fc1ccc(Nc2nc(-c3cccc(Cl)c3)c3c(n2)-c2ccccc2OC3)c(F)c1	/	-12%	?	-3%	?	/
Brc1ccc2oc(-c3ccn[nH]3)cc2c1	70*	-7%	-16%[46.1 µM]	-5%	?	119*
CCOc1ccccc1Nc1nnc(SCC(=O)N2CCCC2)s1	0	/	13%	/	13%	1
CN(C)CCCNc1c2ccccc2nc2ccccc12	-2	7.1µM*	5.6µM*	8.9µM*	?	-5
COc1ccc(CNC(=O)C2(C)Cc3c(-c4ccc5c(c4)OCO5)ccnc3O2)cc1OC (configuration not stated)	/	-14%	/	?	/	/
CN(Cc1cccc(-n2cccn2)c1)C(=O)CCc1nnc(C2CCCCC2)o1	40*	-12%	?	-11%	15%[46.1 µM]	55*
CCOc1ccc(N(CC(=O)NCc2ccccc2)S(C)(=O)=O)cc1	26*	/	26%	-8%	-4%	68*
CCOC(=O)c1cc(C)n(CC2CCC(C(=O)Nc3ccc(OC)cc3)CC2)c1C (configuration not stated)	/	-23%	/	?	-13%[46.1 µM]	/
COc1ccc(C(=O)Nc2ccc(S(=O)(=O)Nc3nccc(C)n3)cc2)cc1[N+](=O)[O-]	-2	/	/	/	/	/
COc1ccc(C2/C=C\CN(CC3CC3)C(Cc3ccccc3)C(=O)N2Cc2ccc(F)cc2)cc1 (configuration not stated)	16	/	/	/	/	-3
O=C(N/N=C/c1cccc(Br)c1)c1ccc(Br)cc1	22*	i	-14%[46.1 µM]	?	2%[46.1 µM]	33
O=C(N/N=C/c1cccc(C(F)(F)F)c1)c1ccccc1O	30*	?	3%	?	?	121*
CC/C(Cc1ccccc1)=N\NC(=O)c1cc(C)oc1C	-2	-8%	1%	2%	22%	1
COc1cc(-c2c(C(C)=O)c(C)nc3c2C(=O)c2ccccc2-3)cc(OC)c1OC	-2	4%	-4%[46.1 µM]	0%	12%[46.1 µM]	-6
COc1ccc(/C=N\NC(=O)c2ccccc2)cc1COc1ccccc1	25*	-22%	-30%	-23%	?	45*
CC(C)(C)NC(=O)c1sccc1C(=O)O	22*	-13%	?	-5%	-23%[14.3 µM]	51*
O=C(C=Cc1cccs1)c1cccs1	/	i	-6%[46.1 µM]	6%	8%[46.1 µM]	/
SMILES	CHX counter	VACV mCherry inh	Marburg entry inh	VACV Venus inh	Lassa entry inh	Shiga toxin inh
CCOc1ccccc1N(C)C(=O)Cn1ncc2c([nH]c3ccccc32)c1=O	-2	-13%	6.3µM*	-7%	-20%[46.1 µM]	-4
O=C(Nc1nc2ccccc2s1)c1ccc(OCC2CCCO2)cc1 (configuration not stated)	18*	-6%	?	-19%	10µM*	82*
Fc1ccccc1-c1csc(-c2cccnc2)n1	48*	i	29%[46.1 µM]	-7%	?	38*
Cc1nn(C(C)C(=O)NC2CCCCC2)c(=O)c2c1sc1ccccc12 (configuration not stated)	/	-2%	?	-4%	?	/
CCOc1ccc(NC(=O)c2ccc(CC)s2)c([N+](=O)[O-])c1	23*	-12%	?	0%	23%	34*
CCOC(=O)c1ccc2oc(=O)n(Cc3ccccc3)c2c1	/	-12%	/	2%	0%[46.1 µM]	/
CSc1ccccc1OCc1cc(C(=O)NCc2csc(C(C)C)n2)no1	17*	-5%	-26%[46.1 µM]	-17%	-8%[46.1 µM]	15
COC(=O)c1c(C)oc2ccc(N(C(=O)c3ccncc3)S(=O)(=O)c3cc(C)c(C)cc3C)cc12	/	-9%[7.34 µM]	?	-18%[7.34 µM]	?	/
O=C(CNc1ccccc1Cl)N/N=C1\CCCc2ccccc21	2	/	/	/	/	-13
CC[C@]12c3[nH]c4ccc(Cl)cc4c3CCN1C(=O)[C@@H](CC(=O)NCC13CC4CC(CC(C4)C1)C3)C[C@@H]2C(=O)N1CCN(C(=O)C2CC2)CC1	/	-20%	/	10µM*	/	/
CCC(C)NC(=O)Nc1ccc(F)c(Cl)c1 (configuration not stated)	23*	4%	11%[46.1 µM]	-3%	-3%	34
COc1ccc(N2CC(C)(C)[C@H](CC(=O)Nc3ccccc3)C2=O)cc1	/	i	/	-4%	/	/
O=[N+]([O-])c1cccc(S(=O)(=O)NCCCN2CCOCC2)c1	3	-19%	?	-9%	3%	5
COC(=O)[C@]1(C)CC[C@@]2(C)CC[C@@]3(C)C4=CCc5c(cc(O)c(O)c5C)[C@]4(C)CC[C@@]3(C)C2C1 (some centres not stated)	/	20%	/	2%	/	/
Nc1nnnn1/N=C/C=C/c1ccccc1	17*	-19%	3%	-4%	27%	41
CCCCNC(=O)c1cc(-c2ccc(OC)cc2)on1	52*	/	?	/	-9%	194*
CN(C)S(=O)(=O)c1cc(NC(=O)c2cc(=O)c3ccccc3o2)ccc1Cl	31*	-15%	-1%[46.1 µM]	-15%	-30%[46.1 µM]	34*
Cc1cccc(C)c1-n1c(C)nn(CCOc2ccccc2)c1=O	-2	-5%	-13%[46.1 µM]	0%	17%	-9
O=C(CSc1nnc2ccccn12)NNC(=O)c1ccc(Cl)cc1	-3	-9%	14%[46.1 µM]	-13%	?	-4
Cc1ccsc1C(=O)NCCc1nnc2ccccn12	31*	/	/	/	/	72*
O=C(Nc1scc(-c2ccccc2)c1C(=O)O)c1ccccc1Cl	10	1%	2%[46.1 µM]	-11%	11%	-7
COc1ccc(C(=O)Oc2c(C)occc2=O)cc1OC	-3	/	5%	-13%	6%	-3
O=C(Nc1ccccc1C(F)(F)F)n1ncc2cc(Cl)ccc21	/	1%	2%[46.1 µM]	-6%	23%[46.1 µM]	/
CCn1cc(C(=O)Nc2ccc(F)c(F)c2)cn1	11*	-2%	22%	-6%	-12%	60*
COc1cc(-c2cc(=O)c3c(O)cc(O)cc3o2)ccc1O	37*	?	/	?	/	39*
SMILES	CHX counter	VACV mCherry inh	Marburg entry inh	VACV Venus inh	Lassa entry inh	Shiga toxin inh
Cc1ccc(NC(=O)C(=O)N2CCCC2)cc1Cl	39*	/	20%	/	?	116*
CCN1CCN(c2ccc(S(=O)(=O)N3CCCCC3)cc2NC(=O)c2ccccc2)CC1	/	i	-6%	-11%	-7%[46.1 µM]	/
CCc1cc2c(=O)n(Cc3ccco3)c(SCc3c(C)noc3C)nc2s1	12*	?	?	?	?	42*
CCCn1c(=N)n(CC(O)COc2cccc(C)c2)c2ccccc21 (configuration not stated)	-3	/	8.2µM*	/	-20%	-11
N#Cc1nc(-c2ccccc2Cl)oc1N1CCCCC1	24*	/	18%	-16%	13%	129*
COc1nc(Nc2nc3ccccc3c(=O)[nH]2)nc2ccc(C)cc12	2	2µM*	/	2µM*	/	-8
CSCC[C@H](NC(=O)OC(C)(C)C)C(=O)N/N=C/c1ccc2nccnc2c1	6	-23%	3.2µM*	-20%	-12%	3
CCc1cccc(CC)c1N1C(=O)CSCC1=O	/	i	/	-11%	/	/
